From PubChem
HDAC3 inhib: HDAC3 deacetylase inhibitors, primary screen, biochemical, fluorescence, cell-free homogeneous. recombinant HDAC3, fluorogenic peptide/trypsin coupled. inhibition, % at 8.3 µM. 320,000 tested, 0.15% active. AID 2718, 2010; in the data active means inhibition above about 26%, passing the limit was not always enough; inconclusive means no clear call, values can overlap the other calls
GRK2 aptamer HTS: compounds blocking aptamer binding on GRK2 – biochemical, human GRK2, bead flow cytometry, HTS, primary screen; 330,000 tested, 0.59% active; inhibition of aptamer binding, % at 10 µM; FAM-aptamer displacement from GRK2; Beta-adrenergic receptor kinase 1 (Homo sapiens), P25098; AID 488847, 2010;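 active means inhibition of aptamer binding above 40%, roughly 3 SD of noise, on plates passing a quality check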;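 further: median bead fluorescence of bound FAM aptamer so fluorescent compounds give negative values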
Rce1 inh: yeast Rce1p protease inhibitors, primary screen, biochemical, fluorescence, cell-free homogeneous; AID 2563, 2010; 290,000 tested, 0.27% active; CAAX prenyl protease 2 (Saccharomyces cerevisiae (strain ATCC 204508 / S288c)), Q03530; yeast membranes, quenched prenylated peptide cleavage fluorescence; calls only;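 active means fall in fluorescence gain of 50% or more versus controls, with final raw signal at or below 3038400; inconclusive means same 50% fall but final raw signal above 3038400; inactive means fall in fluorescence gain under 50%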
Target sequence (Q03530 whole entry, looked up): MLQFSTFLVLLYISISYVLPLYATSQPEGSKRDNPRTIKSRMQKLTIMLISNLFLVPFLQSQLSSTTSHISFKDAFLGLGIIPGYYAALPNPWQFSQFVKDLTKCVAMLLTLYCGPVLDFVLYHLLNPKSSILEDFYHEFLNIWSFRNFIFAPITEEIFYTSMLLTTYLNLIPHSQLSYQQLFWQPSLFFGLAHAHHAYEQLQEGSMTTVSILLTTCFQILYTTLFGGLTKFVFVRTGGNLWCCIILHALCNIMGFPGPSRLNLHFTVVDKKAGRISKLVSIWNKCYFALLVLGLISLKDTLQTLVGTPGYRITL
Rtt109 Vps75: inhibitors of C. albicans Rtt109/Vps75 HAT, primary screen, biochemical, ThioGlo CoA-SH fluorescence, plate reader; 330,000 tested, 0.16% active; Histone acetyltransferase RTT109 (Candida albicans (strain SC5314 / ATCC MYA-2876)), …; AID 540336, 2011; inhibition, % at 34.9 µM; purified Rtt109/Vps75, 4 h;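 active means inhibition of at least 50% in every replicate; inconclusive means best replicate reaches 50% inhibition but some replicates fall short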
ALR inh: inhibitors of human ALR sulfhydryl oxidase, primary screen, biochemical, H2O2 detection, HRP-luminol luminescence, single point | FAD-linked sulfhydryl oxidase ALR (Homo sapiens), P55789 | purified ALR, DTT oxidation | inhibition, % (test concentration not listed) | 290,000 tested, 3.8% active;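 active means mean replicate inhibition above about 79%, with every replicate also reaching it, limit read from the data; inconclusive means only one of the two criteria met; inactive means mean below limit and not every replicate reaching it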
Target sequence (P55789 whole entry, looked up): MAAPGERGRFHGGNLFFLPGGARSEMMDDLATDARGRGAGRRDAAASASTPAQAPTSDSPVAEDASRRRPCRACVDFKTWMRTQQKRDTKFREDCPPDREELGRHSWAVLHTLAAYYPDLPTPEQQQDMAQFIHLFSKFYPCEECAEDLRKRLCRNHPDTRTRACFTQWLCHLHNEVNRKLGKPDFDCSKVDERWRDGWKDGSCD
Efflux pump inh: inhibitors of Candida efflux pumps in yeast, primary screen, S. cerevisiae, Nile Red, multiplex. S. cerevisiae Candida pump triplex. inhibition, % at 10 µM. 330,000 tested, 0.44% active. AID 485275, 2010;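 active means plate passing quality check with inhibition over a set limit, or well fluorescence over plate mean plus 4 SD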;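 further: Nile Red retained in pooled yeast measured as flow cytometry median fluorescence; higher means more Nile Red kept so more efflux inhibition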
Large screens that a line does not name were inactive. Rows were chosen to be rich in hits. Some 4.5% of all compounds tested hit in one or more screens of this group.

Cc1cc(=O)[nH]c(SCc2csc(-c3ccccc3)n2)n1	none
CCN(CC)CCn1c(SCC(=O)Nc2ccc(F)cc2)nc2c(sc3ccccc32)c1=O	ALR inh 99.0 (no result: Rtt109 Vps75)
Cc1cc(N2C(=O)C(O)=C(C(=O)c3cc4ccccc4o3)C2c2ccc(OC(C)C)cc2)no1 (stereo not drawn)	ALR inh 95.7
CCNc1nc(NCC)n2c(SCC(=O)c3ccccc3F)nnc2n1	ALR inh 94
N#CC1(NC(=O)CN2CCN(S(=O)(=O)c3ccccc3F)CC2)CCCC1	none
CC(C)(C)NC(=O)CN(C(=O)CN1C(=O)C(=O)c2ccccc21)C(C)(C)C	none
COc1ccc(C2=C/C(=C\c3cccc(OC(C)=O)c3)C(=O)O2)cc1	none
Cc1cc(Nc2ccc3c(c2)OCCO3)c2ccccc2n1	none (no result: HDAC3 inhib, ALR inh)
NC(=O)c1c(NC(=O)CSc2nnc(-c3ccco3)n2-c2ccccc2)sc2c1CCC2	ALR inh 97.5
Cn1c(=O)c2c(ncn2CC(COCc2ccccc2)OCc2ccccc2)n(C)c1=O (stereo not drawn)	none
COC(=O)C(Cc1ccccc1)OS(N)(=O)=O (stereo not drawn)	Rce1 inh active
O=C(CSC1=NS(=O)(=O)c2cc(Cl)ccc2N1)Nc1cccc(F)c1	ALR inh 98.1
CC1CCc2nc(/C(C#N)=C/c3ccncc3)sc2C1 (stereo not drawn)	ALR inh 98.3 (no result: Rtt109 Vps75)
COc1cc2c(cc1OC)C1(Nc3c-2c(-c2ccccc2)nn3-c2ccccc2)C(=O)Nc2ccccc21 (stereo not drawn)	Efflux pump inh 1.2
CC(=O)Nc1cccc(N2C(=O)CCC2=O)c1	none (no result: Rce1 inh)
CSc1ccc(C(=O)/C=C/c2ccc(N)cc2)cc1	ALR inh 96.7
Cc1ccc(C)n1-c1sc2c(c1C(=O)O)CCCC2	ALR inh 96 (no result: Rce1 inh)
CCOC(=O)c1ccc(NC(=O)CSc2nc3sc(C(=O)O)c(C)c3c(=O)[nH]2)cc1	ALR inh 98.4
Cc1cc(N2C(=O)C(O)=C(C(=O)c3cc4ccccc4o3)C2c2cccc(Br)c2)no1 (stereo not drawn)	ALR inh 97.6
Cc1cccc(OCCN2C(=O)C(=O)c3cc(C)ccc32)c1	Rce1 inh active
CC(C)NC(=O)CN(Cc1ccc(F)cc1)C(=O)CCC(=O)Nc1ccccn1	none (no result: ALR inh)
O=C(Cc1ccc2cccnc2c1)c1ccc(O)cc1O	Rtt109 Vps75 59.6 (no result: HDAC3 inhib)
CCOc1ccc(OCCNC(=O)C(NC(=O)c2c(F)cccc2F)C(C)C)cc1 (stereo not drawn)	none (no result: Rce1 inh)
Cc1cccc(C(=O)NC(=S)Nc2ccccc2C(=O)O)c1	ALR inh 98.7
c1csc(CNc2ccc3c(c2)OCCO3)c1	none (no result: Rce1 inh)
Cc1ccc(CSC2=NCCN2C(=O)c2ccc([N+](=O)[O-])cc2)cc1	none
Cc1[nH]nc(Nc2ccc(O)cc2)c1[N+](=O)[O-]	ALR inh 99.5
N#Cc1c(NC(=O)c2cnccn2)sc2c1CCCC2	ALR inh 98.3
Cc1ccc(-n2[nH]c(C)c(C=Nc3ccc4[nH]c(=O)[nH]c4c3)c2=O)cc1C	ALR inh 92.5
Cc1cc(Sc2nnc(/N=C/N(C)C)s2)c2ccccc2n1	ALR inh 98
O=C1OCC(CO)(CO)N=C1NNc1cc(Cl)ccc1Cl	ALR inh 99
Cc1c(Cl)cccc1-n1c(-c2cccnc2)n[nH]c1=S	ALR inh 80
CCc1ccc(CNc2ccc3c(c2)ncn3C)cc1	none (no result: HDAC3 inhib, ALR inh)
CC(C)(C)C1CCc2c(sc(NC(=O)CSc3nnc(-c4ccccc4)o3)c2C#N)C1 (stereo not drawn)	Rtt109 Vps75 56.2
COc1ccc(S(=O)(=O)N2CCC(C(=O)NCCN3CCOCC3)CC2)cc1	none
O=C(NC(=O)c1cnccc1C(F)(F)F)Nc1ccccc1	none (no result: GRK2 aptamer HTS)
Cc1ccc(C(C)C)c(OCc2ccc(C(=O)N/N=C/c3ccc(O)c(O)c3)cc2)c1	ALR inh 97.4
CC(OC(=O)c1ccc(Cl)c(S(=O)(=O)N2CCOCC2)c1)C(=O)Nc1ccc(S(N)(=O)=O)cc1 (stereo not drawn)	none (no result: ALR inh)
Cc1c(Cc2ccccc2)c(=O)oc2cc(O)cc(O)c12	ALR inh 77.6
CC(=O)Nc1ccccc1OCC(=O)NC(C)c1ccccc1 (stereo not drawn)	none
COc1cc(C(=O)c2ccccc2)c(OC)cc1C(=O)Nc1ccc(O)cc1	ALR inh 100
Cc1cccc(C(=O)NC(=S)Nc2ccccc2C(F)(F)F)c1	none
COc1cccc(CNn2cnnc2)c1O	ALR inh 85 (no result: Rce1 inh)
CC1=Nc2ccccc2N=C(N)C1c1ccccc1 (stereo not drawn)	ALR inh 96.2
O=C(Nc1ccccc1Cl)Oc1ccc(-c2ccccc2)cc1	none
Cc1ccc(CNC(=O)C2CCCN(S(=O)(=O)c3cnc[nH]3)C2)cc1 (stereo not drawn)	none
Cc1cccc(COc2ccc(/C=N/NC(=O)c3nnn(-c4nonc4N)c3COc3ccc(F)cc3)cc2)c1	none
N#C/C(=N\Nc1ccc(F)cc1)C(=O)C1CC1	ALR inh 97.9 (no result: Rtt109 Vps75)
COc1ccc(C)cc1NC(=O)c1cc2c(s1)CCC2	ALR inh 94.2
CCOc1ccccc1-n1c(SC(C)C(=O)NCC2CCCO2)nc2ccccc2c1=O (stereo not drawn)	none (no result: Rce1 inh)
c1ccc2c(Nc3ccc4c(c3)OCCO4)c3c(nc2c1)CCC3	ALR inh 80.0
Cc1ccc(C(=O)Nc2ccccc2C(=O)N2CCCC(C)C2)cc1 (stereo not drawn)	none
Cc1ccc(S(=O)(=O)N2CCC[C@H]2C(=O)NCc2ccccc2Cl)cc1	none (no result: Rce1 inh)
COc1cc(/C=C2/C(=N)N3C(=NC2=O)SN=C3S(C)(=O)=O)ccc1OS(=O)(=O)c1ccccc1	ALR inh inconclusive (no result: Rtt109 Vps75)
O=C(NC(O)C(=O)c1ccccc1)c1cccs1 (stereo not drawn)	ALR inh 91
CC(C)=C[C@H]1C[C@H](C)[C@H]2CC[C@H](C)c3c(O[C@@H]4OC[C@@H](O)[C@H](O)C4O)c(O)c(C)c1c32 (stereo partly drawn)	none (no result: Rce1 inh)
O=C(NNc1nc2c(F)cc(F)cc2s1)C1COc2ccccc2O1 (stereo not drawn)	none (no result: ALR inh)
COc1ccc(C)cc1Nc1c2c(nc3ccccc13)CCC2	ALR inh inconclusive
Clc1cccc(CSc2ccc(-c3ccco3)nn2)c1	ALR inh 98
